Here are results for 21 compounds from PubChem BioAssay (NCI).

Assay [1] can be described thus: NCI Yeast Anticancer Drug Screen. Data for the rad50 strain (AID 155).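 Further: 0% = growth of vehicle-only cultures of the same strain.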 To be noted: S. cerevisiae rad50 strain growth inhibition; at 50.0 µM; hits give high values. Put shortly: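 Genetically altered yeast (DNA repair pathway); compound treatment; growth inhibition vs vehicle ctrl.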
Assay [2] in a line: NCI Yeast Anticancer Drug Screen. Data for the mec2-1 strain (AID 157). To be noted: S. cerevisiae mec2-1 strain, at 50.0 µM, hits give high values. Put shortly:
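Growth inhibition is read against vehicle-treated controls after compound exposure of the mec2-1 yeast strain, which is defective in DNA damage repair or cell cycle control.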

Assay [3] in a line: NCI Yeast Anticancer Drug Screen. Data for the sgs1 mgt1 strain (AID 161).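 Further: 0% = growth of cultures given vehicle only.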 Conditions: S. cerevisiae sgs1 mgt1 strain, at 50.0 µM, hits give high values. Put shortly: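 Percent growth inhibition was derived by comparing compound-exposed mutant yeast with vehicle-exposed cultures. The strain carries alterations in DNA damage repair.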
Assay [4] is described as follows: NCI Yeast Anticancer Drug Screen. Data for the cln2 rad14 strain (AID 165).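 Further: 0% = growth equal to vehicle treated cultures.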 To be noted: S. cerevisiae cln2 rad14 strain, at 50.0 µM, hits give high values. Put shortly:
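Growth inhibition, relative to vehicle-treated controls, is the read-out. The test organism is a yeast strain with defined genetic alterations, cln2 rad14.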

The nature of assay [5]: NCI Yeast Anticancer Drug Screen. Data for the bub3 strain (AID 167). To be noted: S. cerevisiae bub3 mutant strain, at 50.0 µM, hits give high values. Put shortly:
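Yeast carrying a defined mutation is treated with each compound, and growth is compared with that of vehicle-exposed cells to give inhibition.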

The nature of assay [6]: NCI Yeast Anticancer Drug Screen. Data for the mlh1 rad18 strain (AID 175). To be noted: S. cerevisiae mlh1 rad18 strain growth inhibition; at 50.0 µM; hits give high values. In outline:
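Cells of a genetically altered yeast strain, deficient in DNA damage repair, were treated with compound. Their growth was then compared with that of vehicle-treated cultures to give inhibition.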

About 79,000 compounds went through this panel and 15% of them were active in at least one assay; those are over-represented in the sample as a whole. Unmarked numbers belong to inactive results. Active and inactive are the calls of the source. No stated cut-off is given here; in the data, active means growth inhibition above about 70%; inactive means the rest.

Turning to `CCNC(=O)OCc1cc(Cl)cc(Cl)c1OC(=O)NCC`, the growth inhibition in assay [1] is 99.5% (active); in assay [2], 99.2% (active); in assay [3], 99.7% (active); in assay [4], 96.8% (active); in assay [5], 98.5% (active); in assay [6], 99.5% (active).

Turning to `O=C(N/C(=C/c1ccccc1)C(=O)N1CCN(C(=O)/C(=C\c2ccccc2)NC(=O)c2ccccc2)CC1)c1ccccc1`, the growth inhibition was 0.9% in assay [1]; -0.45% in assay [2]; -8.05% in assay [3]; -5.7% in assay [4]; -6.8% in assay [5]; -2.95% in assay [6].

On to `CC(=O)C1CCCCCCC1=O` (stereo unspecified), for which the growth inhibition is 16.1% in assay [1]; -5.35% in assay [2]; 4.9% in assay [3]; -15.8% in assay [4]; -11.8% in assay [5]; 16.1% in assay [6].

`O=C(c1ccco1)C(O)c1ccccc1` (stereo unspecified): the growth inhibition in assay [1] is 1.3%; in assay [2] it was 8.9%; in assay [3], -2.6%; in assay [4] it was -2.55%; in assay [5] it was -11.9%; in assay [6] it was 5.95%.

Regarding `Cn1c(=O)oc2cc(Br)ccc21`, the growth inhibition in assay [1] was -8.9%; in assay [2], 0.7%; in assay [3], -3.1%; in assay [4], 18.9%; in assay [5], 23%; in assay [6] it was -67.8%.

Take `N#Cc1cccc(N2C(=O)c3ccc(C(=O)c4ccc5c(c4)C(=O)N(c4cccc(C#N)c4)C5=O)cc3C2=O)c1`: the growth inhibition in assay [1] is -25.9%; in assay [2] it was -16.3%; in assay [3] it was -49.5%; in assay [4] it was 23.8%; in assay [5], -0.7%; in assay [6], -12.3%.

As to `NNC(=O)C(O)C(O)C(=O)NN` (stereo unspecified), the growth inhibition in assay [1] is 8.5%; in assay [2], -6.8%; in assay [3] it was -20.2%; in assay [4] it was 46.6%; in assay [5], -8.05%; in assay [6], -8.1%.

As to `COc1cc2c(cc1OC)C1(CCBr)C3CC4C(=CCOC5CC(=O)N2C1C54)CN3C(=O)Cc1ccccc1` (stereo unspecified), the growth inhibition is 27.8% in assay [1]; -11.9% in assay [2]; -3.45% in assay [3]; 7.4% in assay [4]; 4.75% in assay [5]; 3.7% in assay [6].

Regarding `CCOC(=O)c1cc(O)cc(=O)n1C1OC(COC(=O)c2ccccc2)C(OC(=O)c2ccccc2)C1OC(=O)c1ccccc1` (stereo unspecified), the growth inhibition was 49.5% in assay [1]; -19.4% in assay [2]; 32.6% in assay [3]; 3.35% in assay [4]; -9.15% in assay [5]; -10.8% in assay [6].

For `Cc1ccc(C)c(OC(=O)Nc2ccccc2)c1`, the growth inhibition was -3.15% in assay [1]; 4.8% in assay [2]; -10.1% in assay [3]; -4.1% in assay [4]; -3.7% in assay [5]; -11.9% in assay [6].

As to `CCCSc1ncnc2c1nc(C)n2CO`, the growth inhibition is -2.15% in assay [1]; -2.55% in assay [2]; -1.35% in assay [3]; -14.1% in assay [4]; 2.3% in assay [5]; 0% in assay [6].

Take `COc1cc2c(c(Cl)c1O)C(=O)OC2`: the growth inhibition was -4.25% in assay [1]; -7.8% in assay [2]; 12.8% in assay [3]; 3.55% in assay [4]; -6.8% in assay [5]; 17.4% in assay [6].

As to `Cc1ccc(O)c(C(=O)c2ccccc2C(=O)O)c1`, the growth inhibition is 15% in assay [1]; -11.9% in assay [2]; -6.95% in assay [3]; 44.4% in assay [4]; 4.9% in assay [5]; 22.4% in assay [6].

For `CCn1c2ccccc2c2c(-c3ccccc3)cc3c(c21)C(=O)N(c1ccccc1)C3=O`, the growth inhibition is -0.3% in assay [1]; -8.95% in assay [2]; 3.45% in assay [3]; -54% in assay [4]; -7.9% in assay [5]; -9.9% in assay [6].

For `Cc1ccccc1NC(=O)NN`, the growth inhibition in assay [1] was -32.1%; in assay [2], -24.1%; in assay [3], -31.4%; in assay [4], 10.8%; in assay [5], -16.6%; in assay [6], -5.35%.

As for `CCc1nc(Nc2cccc(Cl)c2)c2cnn(-c3ccccc3)c2n1`, the growth inhibition in assay [1] is -11.2%; in assay [2], -8.35%; in assay [3], -4.35%; in assay [4], -48.4%; in assay [5], 14.7%; in assay [6], -6.85%.

Regarding `CC(=O)OCC1OC(OC(C)=O)C(NS(=O)(=O)Cc2ccccc2)C(OC(C)=O)C1OC(C)=O` (stereo unspecified), the growth inhibition in assay [1] was 10.5%; in assay [2], 17.4%; in assay [3], 13.7%; in assay [4], -1.35%; in assay [5], -1.2%; in assay [6] it was 20.4%.

For the compound `CCCCCC(CCCCC)c1ccccn1`, the growth inhibition in assay [1] is -14.3%; in assay [2] it was -11.4%; in assay [3] it was 3.95%; in assay [4] it was 22.4%; in assay [5] it was 26.9%; in assay [6], 4.1%.

On to `O=[N+]([O-])c1ccc2cccc3c2c1CC3`, for which the growth inhibition was 24.4% in assay [1]; 18.1% in assay [2]; 1.85% in assay [3]; -19.4% in assay [4]; 8.95% in assay [5]; 22.6% in assay [6].

Turning to `Cc1ccc(S(=O)(=O)OCC2OC(C)(C)OC2COS(=O)(=O)c2ccc(C)cc2)cc1` (stereo unspecified), the growth inhibition in assay [1] was 25%; in assay [2] it was -5.65%; in assay [3] it was 6.7%; in assay [4] it was -38.6%; in assay [5], 6.2%; in assay [6], 10.3%.

Take `CC1(C)CC2CC(CC(C)(C)C2=O)C1=O`: the growth inhibition is -8.65% in assay [1]; -11% in assay [2]; -0.7% in assay [3]; 5.05% in assay [4]; 7.9% in assay [5]; -1.75% in assay [6].
